Experimental data reported in PubChem BioAssay AID1159580 (chemical genetic matrix, 2015).
In all, about 5,500 compounds went through this assay and about 2,000 (36%) were called active. About 18% were inconclusive and are not listed. No stated cut-off is given here; in the data, active means normalized growth mostly below about 0.91 (no sharp cut-off); inconclusive means no clear call, values can overlap the other calls; inactive means mostly above about 0.92. This is one part of the list.

Test: chemical genetic growth profiling, strain panel (AID 1159580);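 further: tested at 20 µM; growth read once vehicle control cultures reached saturation at 30 °C; 1 = growth at the plate median or of vehicle wells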
Settings: S. cerevisiae deletion strains, growth OD

Measured: normalized growth

CN1C2CCC1CC(OC(=O)c1c[nH]c3ccccc13)C2 (stereo unspecified)
inactive: locus YAL040C, strain CLN3, stronger effect = lower value 0.995 | locus YCL061C, strain MRC1 (second series), stronger effect = lower value 1 | locus YDR363W, strain ESC2, stronger effect = lower value 1.01 | locus YER002W, strain NOP16, stronger effect = lower value 0.994 | locus YGR078C, strain PAC10, stronger effect = lower value 1.02 | locus YJR075W, strain HOC1, stronger effect = lower value 1 | locus YMR263W, strain SAP30, stronger effect = lower value 1 | locus YMR307W, strain GAS1, stronger effect = lower value 1.01 | locus YNL128W, strain TEP1, stronger effect = lower value 0.995 | locus YNL153C, strain GIM3, stronger effect = lower value 1.01 | locus YNL175C, strain NOP13, stronger effect = lower value 1 | locus YNL197C, strain WHI3, stronger effect = lower value 1.02 | locus YNL224C, strain SQS1, stronger effect = lower value 0.985 | locus YNL322C, strain KRE1, stronger effect = lower value 1.03 | locus YOR083W, strain WHI5 (second series), stronger effect = lower value 1.01 | locus YPL055C, strain LGE1, stronger effect = lower value 1.02
